In the library only some 4.9% were active in any assay of this set; here they are far more common.
USP8 block = inhibitors of human USP8 deubiquitinase | inhibition, % at 20 µM | AID 1645853, 2021 | Ubiquitin carboxyl-terminal hydrolase 8 (Homo sapiens), P40818 | purified USP8, Ub-rhodamine cleavage fluorescence, 30 min | 47,000 compounds, 4.2% hits
OTUD3 block = inhibitors of human OTUD3 deubiquitinase. OTU domain-containing protein 3 (Homo sapiens), Q5T2D3. purified OTUD3, Ub-rhodamine fluorescence, 2 h. inhibition, % at 25 µM. 47,000 compounds, 0.7% hits
USP10 inh = inhibitors of human USP10 deubiquitinase. AID 1645856, 2021. inhibition, % at 20 µM. purified USP10, Ub-rhodamine fluorescence, 60 min. 47,000 compounds, 1.1% hits
USP7 block = inhibitors of human USP7 deubiquitinase | 47,000 compounds, 0.3% hits | purified USP7, Ub-rhodamine cleavage fluorescence | inhibition, % at 20 µM
Target sequence (Q93009 whole entry, looked up): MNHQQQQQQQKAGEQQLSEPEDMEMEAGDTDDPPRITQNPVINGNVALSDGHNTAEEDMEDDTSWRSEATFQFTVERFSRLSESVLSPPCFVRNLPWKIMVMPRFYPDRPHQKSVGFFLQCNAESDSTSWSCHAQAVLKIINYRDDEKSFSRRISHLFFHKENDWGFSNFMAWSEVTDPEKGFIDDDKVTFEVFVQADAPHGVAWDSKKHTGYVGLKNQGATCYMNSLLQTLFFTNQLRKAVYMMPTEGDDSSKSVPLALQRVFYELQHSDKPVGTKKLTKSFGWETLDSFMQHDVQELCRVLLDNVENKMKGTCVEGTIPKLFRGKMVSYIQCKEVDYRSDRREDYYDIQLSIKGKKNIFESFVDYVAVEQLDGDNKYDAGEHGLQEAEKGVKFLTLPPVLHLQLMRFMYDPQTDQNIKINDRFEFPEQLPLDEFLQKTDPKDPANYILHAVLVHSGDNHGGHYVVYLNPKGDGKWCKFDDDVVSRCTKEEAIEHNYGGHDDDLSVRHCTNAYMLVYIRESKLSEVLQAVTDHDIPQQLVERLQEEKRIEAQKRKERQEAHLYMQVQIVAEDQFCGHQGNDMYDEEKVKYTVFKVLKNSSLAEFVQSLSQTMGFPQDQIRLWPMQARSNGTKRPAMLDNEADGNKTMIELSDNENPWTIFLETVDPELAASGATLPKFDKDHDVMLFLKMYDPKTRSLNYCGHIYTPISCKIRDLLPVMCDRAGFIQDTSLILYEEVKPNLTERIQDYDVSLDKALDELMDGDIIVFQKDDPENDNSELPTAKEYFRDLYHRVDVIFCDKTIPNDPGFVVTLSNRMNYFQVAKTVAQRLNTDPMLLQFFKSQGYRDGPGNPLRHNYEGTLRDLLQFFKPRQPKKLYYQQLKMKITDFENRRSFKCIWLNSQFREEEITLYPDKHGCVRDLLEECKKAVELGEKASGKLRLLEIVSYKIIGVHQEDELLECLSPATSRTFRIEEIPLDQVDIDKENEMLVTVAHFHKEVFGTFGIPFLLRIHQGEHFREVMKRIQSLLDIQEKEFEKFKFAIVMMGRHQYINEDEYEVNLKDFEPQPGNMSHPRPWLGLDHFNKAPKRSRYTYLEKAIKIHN
UCHL1 block = inhibitors of human UCHL1 deubiquitinase. Ubiquitin carboxyl-terminal hydrolase isozyme L1 (Homo sapiens), P09936. purified UCHL1, Ub-rhodamine cleavage fluorescence. inhibition, % at 20 µM. 47,000 compounds, 0.2% hits
The depositor's hits bear a star; . = not tested or not shown. Cut-off read from the data, not from the text of the source: active = inhibition above about 30%; inactive = the rest.

SMILES	USP8 block	OTUD3 block	USP10 inh	USP7 block	UCHL1 block
COc1ccc(-c2nc3c(c(=O)c4ccccc4n3C)c(=O)n2CC(C)C)cc1	12	8	9	11	2
Cc1noc(-c2cccn(Cc3noc(-c4ccccc4C)n3)c2=O)n1	-10	13	-4	0	-2
O=C1NCCN(C(=O)CCn2ccccc2=O)CC1Cc1ccc(-c2ccccc2)cc1 (stereo not drawn)	42*	-3	1	-11	1
Cc1ccnc(NC(=O)c2ccn(COc3ccc(F)cc3)n2)c1	10	3	0	4	3
COc1ccc(NC(=O)c2cnc(N3CCOCC3)nc2C)cc1	7	3	1	-1	0
Cn1c(O)c(C2=Nc3ccccc3SC(c3ccc(Cl)cc3)C2)c(=O)n(C)c1=O (stereo not drawn)	5	2	-5	1	-2
COc1cccc(C(CC(=O)Nc2ccc3c(c2)OCCO3)n2cccc2)c1 (stereo not drawn)	-43	-2	11	-3	32*
NCc1ccc(C(=O)N2CCC3(CC2)C(=O)Nc2ccccc23)cc1	85*	3	-1	-59	5
COc1ccc(-c2noc(CN(C(=O)C(c3ccccc3)c3ccccc3)C(C)C)n2)cc1	-2	6	9	10	5
COc1cc(C2CN3C(=O)CN(Cc4ccco4)C(=O)[C@]3(C)c3[nH]c4ccccc4c32)ccc1OC(C)C (stereo partly drawn)	-18	-19	-13	4	5
O=C(CCc1ccc(S(=O)(=O)N2CCOCC2)cc1)Nc1ccc2c(c1)OCCO2	-6	-8	6	6	0
COc1cc(OC)c(NC(=O)c2cc(-c3ccccn3)n[nH]2)cc1Cl	89*	5	40*	22	6
O=C(Nc1ccc2c(c1)OCO2)c1cc(-c2ccc(Cl)cc2)nc2ccccc12	-57	9	1	2	0
CN(C(=O)Cn1c(=O)n(CCC(=O)NCc2ccc3c(c2)OCO3)c(=O)c2ccccc21)C1CCCCC1	16	12	-1	-14	0
O=C(Nc1cc(F)ccc1F)c1cc(-c2cccnc2)n[nH]1	5	4	12	10	0
O=C(Cc1ccccc1)N1CCN(c2ccnc3cc(Cl)ccc23)CC1	-42	-2	0	-70	-1
COc1ccc(N2CCn3c(SCC(=O)Nc4cccc(C(F)(F)F)c4)nnc32)cc1	-15	-7	14	2	-2
Cc1cc(C)n(-c2nc3c(c(=O)n2CC(=O)Nc2cc(C)on2)CCCC3)n1	2	9	-4	2	2
COCCNC(=O)C1(C)Cn2nc(-c3ccco3)cc2C(=O)N1c1ccc(NC(C)=O)cc1 (stereo not drawn)	-17	-16	-6	-2	-3
CS(=O)(=O)c1cnc(N2CCCCC2)nc1C1CCN(C(=O)c2cnccn2)CC1	-7	-5	-4	-11	-3
COc1ccc(-c2nc(-c3nnn(Cc4cccc(F)c4)c3C)no2)cc1OC	-1	5	-5	2	1
COc1cc(O)c2c(=O)c(-c3ccc(O)cc3)coc2c1	35*	0	0	0	10
O=S1(=O)c2ccccc2O[C@H]2CCN(Cc3ccccc3)CC[C@@H]2N1Cc1cccnc1	-10	6	-5	-4	0
CC1CC(=O)c2c(cc3c(-c4c(O)cc(O)c5c(O)c6c(cc45)OC(C)CC6=O)c(O)cc(O)c3c2O)O1 (stereo not drawn)	78*	78*	83*	74*	83*
O=C(CCSc1nnnn1-c1ccccc1)Nc1cc(C(F)(F)F)ccc1Cl	28	-7	16	35*	11
SMILES	USP8 block	OTUD3 block	USP10 inh	USP7 block	UCHL1 block
O=C(CCc1nnc2n(Cc3ccccc3)c(=O)c3ccccc3n12)NCc1ccc2c(c1)OCO2	39*	11	44*	-9	-1
CC(=O)N(O)CCCC[C@H](NC(=O)CC(O)(CC(=O)N[C@@H](CCCCN(O)C(C)=O)C(=O)O)C(=O)O)C(=O)O	-43	-27	-4	-1	-9
O=C(NCc1nc(-c2ccc3c(c2)[nH]c(=O)n3C2CCCC2)no1)c1ccccc1	49*	-20	-4	0	-2
Cc1oc2ncn3nc(C(C)Oc4cccc5ccccc45)nc3c2c1C (stereo not drawn)	78*	-13	-11	-13	-5
O=C(Cn1c(=O)n(-c2ccccc2)c(=O)c2ccc(C(=O)NCc3ccc4c(c3)OCO4)cc21)NCCC1=CCCCC1	75*	58*	32*	10	3
CC(C)=CC(O)C1=CC(O)C2OC2C1=O (stereo not drawn)	3	1	-1	1	1
COc1cc(N)c(Cl)cc1C(=O)OCC(=O)Nc1ccc(N2CCOCC2)cc1	39*	5	0	7	4
O=C(Cn1c(=O)n(Cc2ccc3c(c2)OCO3)c(=O)c2ncccc21)NCc1ccccc1	38*	44*	-1	1	7
Nc1c(-c2nc(-c3ccc(F)cc3)no2)nnn1-c1ccccc1F	35*	1	1	8	1
CNc1nc(C2CCCN2C(C)=O)nc2c1CCN(S(=O)(=O)c1ccc(C)c(C)c1)C2 (stereo not drawn)	22	14	-2	3	2
COC(=O)c1ccc(C(=O)OC)c(N2C(=O)CSCC2=O)c1	36*	13	7	-9	2
NC(=O)c1cncc(Sc2ccccc2)n1	2	17	1	.	2
Cc1ccc(NC(=O)c2cc(-c3cccnc3)n[nH]2)cc1F	99*	29	26	-2	12
Cn1nc(Cn2ccnc2)c2c1CN(C(=O)c1ccccc1F)C2	-278	2	0	0	3
O=C(CSc1n[nH]c2nc3ccccc3n12)Nc1ccc2[nH]c(=O)[nH]c2c1	70*	6	10	-47	5
O=C(COc1coc(CN2CCc3ccccc3C2)cc1=O)Nc1cccc(F)c1	30*	6	6	5	5
Cc1sc(NC(=O)c2cccnc2)nc1-c1ccc2c(c1)NC(=O)CO2	31*	16	3	4	3
COc1ccccc1N1CCN(C(=O)CSc2cc(=O)n(C)c3ccccc23)CC1	-23	20	0	3	2
Cc1ccc(NC2c3ccccc3C(=O)N2c2ccccn2)cc1 (stereo not drawn)	-24	4	1	-10	2
CC(C)CCN1C(=O)C2C(C(=O)Nc3ccc(Oc4ccccc4)cc3)C3C=CC2(O3)C1C(=O)NC1CCCCC1 (stereo not drawn)	31*	30*	10	-97	4
COC(=O)c1ccccc1NC(=O)Cn1c(=O)n(CCCC(=O)NCc2ccco2)c(=O)c2ccccc21	58*	68*	54*	11	3
COC(=O)CSc1nnc(-c2ccccc2O)n1Cc1ccccc1	37*	7	2	-1	0
CN(C(=O)C1(c2ccccc2)CC1)c1nc2c(s1)CCc1occc1-2	-151	3	4	-5	-2
CCOc1ncccc1C(=O)Nc1ccnn1Cc1ccccc1	1	2	50*	0	-2
COc1c(C)c(OC(=O)c2c(C)c(C)c(OC(=O)c3c(C)c(C)c(O)c(C)c3O)c(C)c2OC)c(C)c(C)c1C(=O)O	9	13	66*	5	0
